PubChem BioAssay (NCI)
Compounds without any hit were thinned out: in the full panel of roughly 83,000, 20% have a hit.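 Percent growth is the endpoint: 0 to 100 indicates growth inhibition (40 means 60% inhibition), 0 means no net growth, and negative values indicate cell death.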 Values without a mark were called inactive. Activity calls are given as the source filed them. Rule for the calls: active = growth percent below 10; inactive = the rest.

What was measured:
Assay in all cases: NCI-60 one-dose screen, 48 h (100 = growth as untreated, 0 = no growth, -100 = all killed)
Conditions in all cases: 10 µM unless noted
NCI-H23 lung = test system: NCI-H23 lung
NCI-H226 lung = test system: NCI-H226 lung
NCI-H322M lung = test system: NCI-H322M lung
HOP-62 NSCLC = test system: HOP-62 NSCLC
NCI-H460 lung = test system: NCI-H460 lung
HOP-92 NSCLC = test system: HOP-92 NSCLC
NCI-H522 lung = test system: NCI-H522 lung
A549/ATCC NSCLC = test system: A549/ATCC NSCLC
786-0 renal = test system: 786-0 renal
COLO 205 colon = test system: COLO 205 colon

Compound | growth (NCI-H23 lung) | growth (NCI-H226 lung) | growth (NCI-H322M lung) | growth (HOP-62 NSCLC) | growth (NCI-H460 lung) | growth (HOP-92 NSCLC) | growth (NCI-H522 lung) | growth (A549/ATCC NSCLC) | growth (786-0 renal) | growth (COLO 205 colon)
COc1ccc(/C=N\NC(=O)CN2CCN(c3cc4c(cc3F)c(=O)c(C(=O)N/N=C/c3ccc(OC)cc3)cn4C3CC3)CC2)cc1 | 96.3% | 85.6% | 91.7% | 97.4% | 86.1% | 92.1% | 73.8% | 82.8% | 93.9% | 96.9%
COc1ccc(C(=O)c2sc3nc(-c4ccccc4OC)ccc3c2N)cc1OC | 63.2% | 63% | 87.2% | 95.3% | 51.7% | 56.4% | 50.3% | 64.6% | 64.1% | 102%
COc1nc2c(cc1S(=O)(=O)c1ccccc1)CCc1c-2cnn1Cc1ccccc1 | 54.1% | 65.9% | 60.1% | 56.2% | 54% | 3.62% (active) | 43.2% | 57.9% | 52.3% | 60.9%
NC(N)=Nc1ccc(S(=O)(=O)O)cc1 | 102% | 105% | 114% | 106% | 109% | 84.3% | 79.3% | 106% | 98.3% | 109%
CCCCCCCCCCCCCCCCCCNC(=O)[C@H]1CSC(c2ccc(F)c(OC)c2)N1 (stereo not given in full) | 5.24% (active) | -69% (active) | -22.2% (active) | -97.6% (active) | -77.7% (active) | -5.83% (active) | 7.12% (active) | -12.9% (active) | -10.6% (active) | 20.1%
O=C(CN1CCN(c2cc3c(cc2F)c(=O)c(C(=O)O)cn3C2CC2)CC1)Nc1nc(-c2ccc(Cl)cc2)cs1 | 16.5% | 43.3% | 28.1% | 25.7% | 6.86% (active) | -5.35% (active) | 6.46% (active) | 11.4% | 29.1% | 63.2%
Cc1nn(-c2nc3ccccc3[nH]2)c2c1C(c1ccc3c(c1)OCO3)CC(=O)N2 (stereo not given) | 4.34% (active) | 32% | 65% | 22.1% | -8.19% (active) | 12.6% | 26.7% | 22.8% | 32.8% | 83.1%
CCOC(=O)/C=C/C(=O)[C@H](CC(C)C)NC(=O)[C@H](Cc1ccccc1)NC(=O)OCc1ccccc1 | 91% | 102% | 103% | 108% | 84.9% | 79.7% | 18% | 73.3% | 30% | 67.5%
C(=N\Nc1ccccn1)/c1ccccn1 | 12.1% | 16% | 15.7% | 19.2% | 7.9% (active) | 79.1% | -9.71% (active) | 12.2% | -41.9% (active) | 34.6%
CCOC(=O)CC(=O)c1c(C)cc(C)cc1C | 111% | 104% | 114% | 110% | 105% | 111% | 62.5% | 107% | 98.3% | 117%
Nc1nc2c(c3ncccc13)C(c1cccc(Br)c1)Cc1ncccc1-2 (stereo not given) | 39.5% | 72% | 41.6% | 20.3% | 10.6% | 67.2% | -12.4% (active) | 9.92% (active) | 21.3% | -36.1% (active)
Cc1cc(-c2nc3ccccc3s2)ccc1NC(=O)COc1ccc(Cl)cc1 | 79.7% | 70.6% | 106% | 89.8% | 92.8% | 83.5% | 87.8% | 109% | 93.4% | 110%
Cc1nc2nc(N)nc(N)c2nc1C | 91.5% | 94.6% | 95.1% | 88.6% | 108% | 87.3% | 89.8% | 102% | 98.4% | 117%
CCOC(=O)C(CC)n1c(=O)c2cc(OC)c(OC)cc2c2cnc3[nH]ccc3c21 (stereo not given) | 66% | 49.4% | 71% | 73.8% | 72.4% | 42.5% | 79.3% | 76.1% | 80.9% | 86%
CCCCCCCCCCCCCC1=NCCN1CCO | 72% | 95% | 93.5% | 58.9% | -68.9% (active) | 24.5% | 89% | 65.1% | 68.8% | -75% (active)
COc1cc(C2CC(=O)Nc3c2cnn3Cc2ccco2)cc2c1OCCO2 (stereo not given) | 96.6% | 92.4% | 82.5% | 88.3% | 76.6% | 109% | 44.4% | 80.6% | 98% | 81.2%
CN(C)CCOc1ccc(-c2nc3ccc(-c4nc5ccc(N6CCN(C)CC6)cc5[nH]4)cc3[nH]2)cc1 | 76.9% | 28.7% | 77.8% | 69.9% | 56% | 61.7% | 59.9% | 64.4% | 86.4% | 44.5%
Cc1ccc(Nc2nc(N)nc(Nc3ccc4ccccc4c3)n2)cc1 | 69.2% | 89.8% | 52.4% | 47% | 14.6% | 21.1% | 6.88% (active) | 30.9% | 46.6% | 18.7%
COc1ccc(C2CC(=O)Nc3c2c(C)nn3-c2nc3ccccc3[nH]2)cc1 (stereo not given) | 99.1% | 101% | 53.9% | 116% | 20.8% | 89.1% | 98.2% | 97.4% | 106% | 129%
CN1CCN(Cc2ccc(NC(=O)c3cncc(C#Cc4cncc5nccnc45)c3)cc2C(F)(F)F)CC1 | 33.8% | 5.97% (active) | 43.6% | 53.5% | 34.5% | -11.9% (active) | 43.8% | 70.8% | 73.1% | 2.52% (active)
O=C(CN1CCN(c2cc3c(cc2F)c(=O)c(C(=O)O)cn3C2CC2)CC1)Nc1cc(=O)[nH]c(=O)[nH]1 | 96.4% | 101% | 95.3% | 102% | 105% | 88.7% | 92.8% | 103% | 95.9% | 110%
Nc1cccc(-c2nc3sccn3c2-c2ccnc(NCCCNS(=O)(=O)c3ccc(C(F)(F)F)cc3)n2)c1 | 4.88% (active) | 2.96% (active) | 19.4% | 19.5% | 2.98% (active) | 71.4% | 8.73% (active) | 12.8% | 23.6% | 6.24% (active)
C=C1CC2(OC1=O)C(=O)N(CCCCCCCN1C(=O)C3(CC(=C)C(=O)O3)c3ccccc31)c1ccccc12 (stereo not given) | 52.6% | 63% | 87% | 117% | 38% | -1.35% (active) | -48.1% (active) | 83.7% | 46.7% | 12.8%
CN1Cc2c(cc(CN3CCCCC3)n2C)C(c2ccc(Br)cc2)C1 (stereo not given) | 84.6% | 90.7% | 91.5% | 91.1% | 96.9% | 53.9% | 90.5% | 93.8% | 66.5% | 83.1%
O=C(CCCN1CCOCC1)Nc1ccc(Cn2nnc3c2C(=O)c2nnn(Cc4ccc(NC(=O)CCCN5CCOCC5)cc4)c2C3=O)cc1 | -6.94% (active) | 97.8% | 21% | 73.9% | 22.4% | -20.9% (active) | -34.9% (active) | 83.8% | 101% | -70.5% (active)
COc1ccc(S(=O)(=O)NCCCNc2cc(-c3c(-c4cccc(OC)c4)nc4sccn34)ccn2)cc1 | 59.8% | 37.7% | 67.6% | 80.6% | 44.2% | 62.1% | 52.7% | 42.9% | 52.1% | 35.8%
CCN(CC)CC#CCOC(=O)[C@]1(C)CCC[C@@]2(C)[C@H]1CC(C=O)=C1C=C(C(C)C)CC[C@@H]12 | 60.2% | 76% | 94.5% | 74.8% | 64% | 44.8% | 53.3% | 62.4% | 58.3% | 44.5%
